Only some compounds are listed: those with a hit (about 5.1% of all), similar ones and a draw of the others.
Tau filament bind – binds recombinant human tau filaments; P10636; recombinant tau filaments, thioflavin S fluorescence, 15 h; filaments grown with octadecylsulfate alongside compound; Potency, µM (doses to about 57.1 µM); hit rate 2% among 71,000;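 further: actives lower thioflavin S fluorescence by blocking filaments or displacing dye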
Target sequence (P10636 whole entry, looked up): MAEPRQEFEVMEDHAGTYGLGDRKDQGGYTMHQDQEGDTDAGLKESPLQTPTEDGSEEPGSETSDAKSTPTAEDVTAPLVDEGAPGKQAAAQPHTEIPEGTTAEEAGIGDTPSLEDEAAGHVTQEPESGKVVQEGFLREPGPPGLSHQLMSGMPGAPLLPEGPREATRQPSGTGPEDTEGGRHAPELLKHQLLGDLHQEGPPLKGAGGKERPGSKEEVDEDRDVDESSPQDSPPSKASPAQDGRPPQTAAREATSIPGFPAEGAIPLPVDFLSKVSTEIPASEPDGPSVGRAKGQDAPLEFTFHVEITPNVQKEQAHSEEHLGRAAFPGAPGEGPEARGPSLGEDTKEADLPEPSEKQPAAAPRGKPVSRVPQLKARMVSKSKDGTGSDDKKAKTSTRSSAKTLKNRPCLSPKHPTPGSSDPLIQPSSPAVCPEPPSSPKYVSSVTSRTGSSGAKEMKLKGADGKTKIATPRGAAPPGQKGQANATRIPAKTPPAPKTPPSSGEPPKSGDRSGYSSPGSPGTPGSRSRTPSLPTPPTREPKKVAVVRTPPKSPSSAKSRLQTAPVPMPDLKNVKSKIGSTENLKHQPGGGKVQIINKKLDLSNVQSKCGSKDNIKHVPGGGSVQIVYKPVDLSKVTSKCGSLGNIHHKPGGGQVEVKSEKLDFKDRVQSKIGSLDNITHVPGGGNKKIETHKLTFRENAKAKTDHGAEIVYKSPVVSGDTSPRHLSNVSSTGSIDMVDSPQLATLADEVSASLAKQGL
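Recombinant tau protein (human, 1 uM final) plus 30 uM ODS in HEPES pH 7.4 with NaCl, DTT and thioflavine S. Compound present from the start; fluorescence at 510 nm after 15 h, 37 C.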
HEK293 cAMP cs – parental HEK293 cAMP activation (counter-screen); parental HEK293 CNG cAMP sensor, membrane potential fluorescence; hit rate 2.5% among 73,000; Potency, µM (titrated, usually from 57.1 µM), usual class: activators; further: nearly all actives have a fitted effect of over 55% in size
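Parental HEK 293 cells stably expressing a modified CNG channel (no TSHR) report cAMP rise as membrane depolarization. Membrane potential dye with 100 uM RO 20-1724 was loaded for 60 min at room temperature, then compound added for 30 min; fluorescence read at 590 nm.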
Hsp90 Hop PPI – changes Hsp90-Hop TPR2A binding signal, up or down; AlphaScreen TPR2A-His6 binding biotin-Hsp90 C-terminal peptide; Potency, µM (top dose mostly 57 µM); hit rate 0.44% among 71,000; AID 595; active means well fitted curve in either direction with a large enough effect; inconclusive means small, poorly fitted or top-dose-only effect, or another doubt
TSHR ag – TSH receptor (human) agonism. Potency, µM (highest dose often 57.1 µM), actives largely listed as activators. P16473. HEK293-CNG-TSHR cells (CNG channel as cAMP sensor), membrane potential dye, cAMP. AID 926. hit rate 0.48% among 73,000; active means well fitted activation curve with a large enough effect in the main read-out, with a control signal flat, not every such curve was filed as active; inconclusive means small, poorly fitted or top-dose-only effect, or a change in a side signal; inactive means no such curve, though single readings can be large or run the other way; reference of the percent scale not stated here;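 further: the control signal comes from parental cells without the receptor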
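HEK 293 cells stably expressing TSHR and a cAMP-gated CNG channel; parental CNG-only cells as counterscreen. Cells preloaded 60 min with membrane potential dye plus 100 uM RO 20-1724, then compound 30 min; fluorescence read at 590 nm.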
DNA Pol III inh – DNA polymerase III holoenzyme inhibition | AID 603 | reconstituted DNA polymerase III holoenzyme replication, biochemical | hit rate 0.25% among 71,000 | Potency, µM (doses to about 57.1 µM)
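Reconstituted *E. coli* holoenzyme (0.35 nM Pol III, 1 nM beta, 154 nM SSB, 2 nM primase) was preincubated with compound for 15 min at RT. Synthesis on 1.4 nM ssM13Gori ran 35 min, then was stopped with PicoGreen/EDTA and read as dsDNA fluorescence.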
Each line names hits and unclear results; the compound was inactive in the other large screens; ! = a repeat was not active. Unless noted, the call rests on the fitted dose curve; in most records, active means well fitted curve in the direction sought with a large enough effect; inconclusive means small, poorly fitted or top-dose-only effect, or another doubt; inactive means no such curve, though single readings can be large; an effect the other way counts as inactive or inconclusive.

Fc1ccc(-n2c(-c3ccco3)nc3nc4ccccc4nc32)cc1	Tau filament bind 13µM
CN(C)Cc1ccc(-c2cc3onc(-c4ccccc4)c3c(=O)n2C)cc1	none (no result: TSHR ag)
Cc1cccc(Cc2c(C)nc3nc(SCC(=O)NCc4ccco4)nn3c2C)c1	HEK293 cAMP cs 10µM, TSHR ag inconclusive
S=C1SCN(C2CCCCCCCCCCC2)CN1C1CCCCCCCCCCC1	none
O=C(c1cc(-c2ccc3c(c2)OCO3)on1)N1CCN(c2ccccc2)CC1	HEK293 cAMP cs inconclusive, TSHR ag inconclusive
Cc1nc2c(c(=O)n1CCC1=CCCCC1)c1nc3ccccc3nc1n2/N=C/c1ccco1	Tau filament bind 2µM
CO/N=C(\C(=O)N[C@@H]1C(=O)N2C(C(=O)O)=C(CSc3nc(=O)c(O)nn3C)CS[C@@H]12)c1csc(N)n1	DNA Pol III inh 40µM
Nc1nc(N)nc(CC(=O)O)n1	none
O=C(N/N=C/c1ccccc1O)c1cc(-c2ccccc2)n[nH]1	none (no result: Tau filament bind, Hsp90 Hop PPI, DNA Pol III inh)
Cc1cc(-c2nnc3n2N=C(c2ccc(-c4ccccc4)cc2)CS3)n[nH]1	HEK293 cAMP cs 32µM, TSHR ag inconclusive
Cc1ccc2c(c1)[C@H]1OCC[C@H]1[C@@H](c1ccncc1)N2	none
Cc1ccc(S(=O)(=O)N(C)Cc2ccc(-c3nnco3)cc2)cc1	HEK293 cAMP cs 25µM, TSHR ag inconclusive
C=CCNC(=O)C(C#N)c1nc2ccccc2nc1N1CCN(Cc2ccccc2)CC1 (stereo not drawn)	none
COc1cccc(OC)c1-c1nnc(-c2cn(C)c3ccccc23)o1	HEK293 cAMP cs 20µM, TSHR ag inconclusive
CN1/C(=C\C(=O)COc2ccc3c(c2)OCO3)C(C)(C)c2ccccc21	HEK293 cAMP cs 32µM, TSHR ag inconclusive
COc1ccc(C(c2nnnn2CC2CCCO2)N2CCN(c3cccc(C)c3C)CC2)cc1 (stereo not drawn)	HEK293 cAMP cs 7.9µM, TSHR ag inconclusive
Nc1ccccc1-c1nnc(SCc2ccccc2F)[nH]c1=O	Tau filament bind 16µM
COc1ccc(CCn2c(C)cc(C(=O)CSc3nnc(N)s3)c2C)cc1	HEK293 cAMP cs 25µM, TSHR ag inconclusive
CNCCCC12CCC(c3ccccc31)c1ccccc12	Tau filament bind 16µM!, HEK293 cAMP cs 40µM!, TSHR ag inconclusive
CCN(CC)CCCC(C)NC(=O)c1ccc(Cc2nc3ccccc3[nH]2)cc1 (stereo not drawn)	none (no result: Tau filament bind, Hsp90 Hop PPI, DNA Pol III inh)
O=C(Nc1nc(-c2ccccn2)cs1)c1ccc(Cl)s1	Hsp90 Hop PPI 7.9µM
O=[N+]([O-])c1ccc(CSCc2ccc(Cl)cc2)cc1	none
O=C(c1cccc2c1C(=O)N(Cc1cccnc1)C2)N1CCN(c2ccccc2)CC1	none
C1=CC2c3ccccc3NC(c3ccncc3)C2C1 (stereo not drawn)	Tau filament bind 7.9µM, Hsp90 Hop PPI inconclusive
N#Cc1c(-c2ccco2)cc(-c2cccnc2)nc1N	Hsp90 Hop PPI inconclusive, DNA Pol III inh 32µM
CCCn1c(NC(=O)c2ccc(Cl)c(S(=O)(=O)N3CCCC3)c2)nc2ccccc21	HEK293 cAMP cs 16µM, TSHR ag inconclusive
COc1ccc(CNc2n[nH]c(NCc3ccc(OC)c(OC)c3)n2)cc1OC	none
COc1ccc(-c2cc(C(F)(F)F)n3nc(C(=O)Nc4cc(C)on4)cc3n2)cc1OC	Tau filament bind 1.6µM
CCc1nnc(NC(=O)CSc2nnc(-c3ccoc3C)n2CC(C)C)s1	none
S=c1nc(-c2ccccc2)n(Cc2ccco2)c2c1CCCC2	TSHR ag 5µM (no result: Tau filament bind, Hsp90 Hop PPI, DNA Pol III inh)
COc1cc(C=O)c([N+](=O)[O-])cc1OC	none (no result: Tau filament bind, Hsp90 Hop PPI, DNA Pol III inh)
Cc1cc(=O)oc2c(OS(C)(=O)=O)c(OS(C)(=O)=O)ccc12	none (no result: TSHR ag)
O=C(c1cc(C(F)(F)F)cc(C(F)(F)F)c1)N1CCC2(CCN(Cc3ccccc3)CC2)CC1	none
Cc1ccc(C(C)C)cc1C(=O)CC1(O)C(=O)N(C)c2ccccc21 (stereo not drawn)	none (no result: TSHR ag)
COc1ccc(Oc2ncc3nc(CCc4ccccc4)c(=O)n(C[C@H]4CCCO4)c3n2)cc1	HEK293 cAMP cs 10µM, TSHR ag inconclusive
O=S(=O)(c1ccc(Oc2ccc(Br)cc2F)nc1)N1CCCCC1	HEK293 cAMP cs 25µM, TSHR ag inconclusive
COc1ccc2cc3c(N)c(C(=O)N4CCCC4)sc3nc2c1	Tau filament bind 20µM
CCOC(=O)C1CCCN(C(=O)c2cc(Nc3ccc(OC)c(OC)c3)nc3ccccc23)C1 (stereo not drawn)	none
C=Cc1c(C)c2cc3nc(cc4[nH]c(cc5nc(cc1[nH]2)C(C)=C5CCC(=O)O)c(CCC(=O)OC)c4C)[C@@]1(C)C3=CC=C(C(=O)OC)[C@H]1C(=O)OC (tested in a mixture with another compound)	Tau filament bind 1.6µM, Hsp90 Hop PPI 0.25µM
Cc1ccc(OCCSc2cc(C)nc(N)n2)cc1	HEK293 cAMP cs inconclusive, TSHR ag inconclusive
Cc1cc(C(=O)COc2ccc(-c3nnco3)cc2)c(C)n1Cc1ccccc1	HEK293 cAMP cs 13µM, TSHR ag inconclusive
Cc1cc(C)c2cc(C#N)c(SCC(=O)NCc3ccco3)nc2c1	Tau filament bind 20µM
Cc1ccc(/C=N/c2sc3c(c2C#N)CCCCC3)o1	DNA Pol III inh inconclusive
Oc1ccc([C@@H]2CNCc3sccc32)cc1O	HEK293 cAMP cs 32µM, TSHR ag inconclusive
CCC(C)(C)NC(=O)C(c1ccc(C)o1)N(Cc1cccs1)C(=O)Cn1nnc2ccccc21 (stereo not drawn)	HEK293 cAMP cs 16µM, TSHR ag inconclusive
COC(=O)c1ccc2c(=O)n(C3CCCCC3)c(SCC#N)nc2c1	HEK293 cAMP cs 20µM, TSHR ag inconclusive
O=S(=O)(NCCC1=CCCCC1)c1cccc2nsnc12	Tau filament bind inconclusive
CCOC(=O)C1=C(N)n2c(s/c(=C\c3ccco3)c2=O)=C(C(=O)OCC)C1c1ccco1 (stereo not drawn)	Tau filament bind 16µM
Cc1noc(C)c1CSc1ccccc1C(=O)N1CCN(c2ccccc2)CC1	TSHR ag 3.2µM
Cc1cccc(N2CCN(C(=O)COc3cc(=O)n(C)c4ccccc34)CC2C)c1 (stereo not drawn)	Hsp90 Hop PPI inconclusive
O=C(c1cc(-c2ccc3c(c2)OCO3)on1)N1CCN(c2ccc(F)cc2)CC1	HEK293 cAMP cs 32µM, TSHR ag inconclusive
COC(=O)C1=C(C)N(Cc2ccccc2)[C@]23O[C@](C(=O)OC)(C(=O)N2C1c1ccccc1)C(C(=O)OC)C3C(=O)OC (stereo partly drawn)	none (no result: Tau filament bind, Hsp90 Hop PPI, DNA Pol III inh)
COc1ccc(-c2nc3cnc(N4CCNCC4)nc3n(-c3ccc(OC)cc3)c2=O)cc1	none
C=C(C)CSc1nnc(-c2cccc(S(=O)(=O)N(C)C)c2)n1-c1cc(OC)ccc1OC	HEK293 cAMP cs 13µM, TSHR ag inconclusive
CCN(CC)S(=O)(=O)c1cccc(-c2nnc(SCC(=O)NCCC3=CCCCC3)n2N)c1	DNA Pol III inh inconclusive
COc1cc2cc3c4c(cc(OC)c(OC)c4c2cc1OC)CCN3C	Tau filament bind 4µM, Hsp90 Hop PPI inconclusive, TSHR ag inconclusive
CC[C@]1(O)C[C@@H]2CN(CCc3c([nH]c4ccccc34)[C@](C(=O)OC)(c3cc4c(cc3OC)N(C=O)[C@H]3[C@@](O)(C(=O)OC)[C@H](C(=O)OC)[C@@]5(CC)C=CCN6CC[C@]43[C@H]65)C2)C1	Tau filament bind inconclusive
